Sampled rows, rich in hits. Any-hit rate of the full collection: about 7.9%.
HT1080NT lethal – qHTS for induction of synthetic lethality in tumor cells producing 2HG: qHTS for the HT-1080-NT fibrosarcoma cell line; HT-1080-NT fibrosarcoma viability, CellTiter-Glo ATP luminescence, 48 h; Potency, µM (top dose mostly 46.1 µM), inactives show at the top dose activity, negative = less viability, most hits filed as cytotoxic; actives 1.6% (n = 360,000);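 further: NT is the 2HG producing partner of a matched IDH1 knockdown line; 0% = DMSO-treated cells and -100% = media-only wells without cells; nearly all actives have a fitted effect of over 55% in size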
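Viability by CellTiter-Glo luminescence after 48 h compound exposure at 37C of HT-1080-NT cells (750/well, RPMI, 5% FBS). % activity scaled between DMSO wells and medium-only wells, then curve-fitted and categorized by curve class.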
SW480 rerep – A quantitative high throughput screen for small molecules that induce DNA re-replication in SW480 colon adenocarcinoma cells; actives 1.8% (n = 340,000); SW480 DNA re-replication, Hoechst DNA content imaging, 48 h; Potency, µM (top dose mostly 46.1 µM), without a hit: at the highest dose re-replication activation, actives largely listed as activators; further: % of control where 0% means no effect; nearly all actives have a fitted effect of over 55% in size
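Readout is total intensity of Hoechst-stained nuclei, excited at 405 nm and collected at 500-530 nm. Compound treatment lasted 48 hr at 37 C in 5% CO2 before staining.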
HT1080 IDH1KD tx – qHTS for induction of synthetic lethality in tumor cells producing 2HG: qHTS for the HT-1080-IDH1KD cell line. Potency, µM (titrated, usually from 46.1 µM), for the others: at the highest dose activity, negative = toxicity, actives largely listed as cytotoxic. HT-1080 IDH1 knockdown viability, ATP luminescence, 48 h. actives 2% (n = 360,000). AID 686971, 2013;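 further: 0% = DMSO wells and -100% = cell-free medium wells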
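CellTiter-Glo luminescence after 48 h compound exposure at 37 degrees C of IDH1-knockdown HT-1080 cells in 5% FBS RPMI. %Activity scaled between DMSO wells and cell-free media wells, with curves fitted and assigned curve classes.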
KB-V1 MDR tox – qHTS assay for MDR1-selective chemotherapeutics: Primary screen using the drug-selected MDR subline cells KB-V1; KB-V1 MDR cells viability, CellTiter-Glo, 72 h; AID 1347076, 2019; Potency, µM (highest dose often 46.1 µM), hits mostly cytotoxic; actives 3.4% (n = 400,000); further: on the % scale 0 is the no-effect control and ±100 the full control effect; nearly all actives have a fitted effect of over 60% in size
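Cytotoxicity via CellTiter-Glo luminescence after 72 h compound exposure at 37 degrees C. Cells: drug-selected KB-V1 line, DMEM phenol-red free plus 10% FBS. Compounds tested at multiple concentrations; normalized data fitted to concentration-effect curves.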
MCF10A rereplic – A quantitative high throughput screen for small molecules that induce DNA re-replication in MCF 10a normal breast cells. MCF 10A DNA re-replication, Hoechst nuclear intensity, 48 h. Potency, µM (highest dose often 46.1 µM), without a hit: at the highest dose activity, positive = re-replication, usual class: activators. actives 2.9% (n = 350,000); further: % of control where 0% means no effect; nearly all actives have a fitted effect of over 50% in size
KB-3-1 cytotox – qHTS assay for MDR1-selective chemotherapeutics: Primary screen using the parental adenocarcinoma cell KB-3-1 | KB-3-1 viability, CellTiter-Glo ATP luminescence, 72 h | Potency, µM (highest dose often 46.1 µM), most hits filed as cytotoxic | actives 1.4% (n = 400,000) | AID 1347075, 2019; further: on the % scale 0 is the no-effect control and ±100 the full control effect; nearly all actives have a fitted effect of over 60% in size
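Parental KB-3-1 viability, qHTS format: 72 h compound exposure, 37 °C; CellTiter-Glo; media-only wells and DMSO plates as controls; concentration-effect fits on corrected data.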
The depositor's hits bear a star; ! = not confirmed by another sample; [ ] = dose if it differs, or a comment. The call rests on the fitted dose curve; in most records, active means well fitted curve in the direction sought with a large enough effect; inconclusive means small, poorly fitted or top-dose-only effect, or another doubt; inactive means no such curve, though single readings can be large; an effect the other way counts as inactive or inconclusive. Potency means the concentration at half of the fitted maximal effect.

For COc1ccc(-c2noc(C)c2-c2ccc3ccccc3n2)c(O)c1 the results were HT1080NT lethal inconclusive, SW480 rerep 4.6µM*, HT1080 IDH1KD tx inconclusive, KB-V1 MDR tox inconclusive, MCF10A rereplic inconclusive and KB-3-1 cytotox inconclusive.
`c1ccc2c(-c3csc(-c4ccncc4)n3)c[nH]c2c1` gave HT1080NT lethal inconclusive, SW480 rerep 21µM*, HT1080 IDH1KD tx inconclusive, KB-V1 MDR tox inconclusive, MCF10A rereplic inconclusive and KB-3-1 cytotox inconclusive.
`COc1ccc(-c2cn3c(C)c(C(=O)NCCN4CCOCC4)sc3n2)cc1` gave HT1080NT lethal 1%, SW480 rerep -7%, HT1080 IDH1KD tx 0%, KB-V1 MDR tox 12µM*, MCF10A rereplic -6% and KB-3-1 cytotox inactive.
For O=C(CSCc1c(Cl)cccc1Cl)NCC1CCCO1 (configuration not stated) the results were HT1080NT lethal -1%, SW480 rerep -13%, HT1080 IDH1KD tx 17%, KB-V1 MDR tox inactive, MCF10A rereplic inconclusive and KB-3-1 cytotox inactive.
Screening CCOC(=O)c1nnc(-c2ccccc2)nc1Sc1ccccc1Cl returned HT1080NT lethal inconclusive, SW480 rerep inconclusive, HT1080 IDH1KD tx 21µM*, KB-V1 MDR tox inactive, MCF10A rereplic 6.5µM* and KB-3-1 cytotox inconclusive.
Screening CN1/C(=C\C(=O)c2cccs2)C(C)(C)c2ccccc21 returned HT1080NT lethal 4%, SW480 rerep inconclusive, HT1080 IDH1KD tx 5%, KB-V1 MDR tox inconclusive, MCF10A rereplic 4.1µM* and KB-3-1 cytotox inactive.
For COc1ccc(N2CCN(CC(=O)Nc3cccc(S(=O)(=O)N4CCOCC4)c3)CC2)cc1 the results were HT1080NT lethal -5%, SW480 rerep -3%, HT1080 IDH1KD tx -1%, KB-V1 MDR tox 10µM*, MCF10A rereplic 12% and KB-3-1 cytotox inconclusive.
Screening COc1ccc(C2C(=O)N(CCc3ccccc3)CC(=O)N2C2CCCCC2)cc1 (configuration not stated) returned HT1080NT lethal -6%, SW480 rerep 3%, HT1080 IDH1KD tx inconclusive, KB-V1 MDR tox 3.7µM*, MCF10A rereplic 3% and KB-3-1 cytotox inactive.
CC(Nc1nc(-c2ccccc2)nc2ccccc12)c1ccccc1 (configuration not stated) was read as HT1080NT lethal inconclusive, SW480 rerep -1%, HT1080 IDH1KD tx -17%, KB-V1 MDR tox inactive, MCF10A rereplic inconclusive and KB-3-1 cytotox inconclusive.
`CCN1CCN(S(=O)(=O)c2ccc(Cl)c(C(=O)NC(C)c3ccccc3Cl)c2)CC1` (configuration not stated) gave HT1080NT lethal -6%, SW480 rerep 5%, HT1080 IDH1KD tx -2%, KB-V1 MDR tox inconclusive, MCF10A rereplic 2% and KB-3-1 cytotox inactive.
O=C(Cn1cccc1C(=O)c1ccccc1)NCc1ccc(F)cc1 was read as HT1080NT lethal 2%, SW480 rerep -1%, HT1080 IDH1KD tx 18%, KB-V1 MDR tox inactive, MCF10A rereplic 7% and KB-3-1 cytotox inactive.
Screening COc1ccccc1N(CC(O)CN1C(=O)NC(C)(C)C1=O)S(=O)(=O)c1ccc(C)cc1 (configuration not stated) returned HT1080NT lethal 1%, SW480 rerep 1%, HT1080 IDH1KD tx -2%, KB-V1 MDR tox inactive, MCF10A rereplic 4% and KB-3-1 cytotox inactive.
CCOc1ccccc1NC(=O)C1=C(C)NC(=S)NC1c1cccs1 (configuration not stated) was read as HT1080NT lethal 1%, SW480 rerep -10%, HT1080 IDH1KD tx 7%, KB-V1 MDR tox 13µM*, MCF10A rereplic -70% and KB-3-1 cytotox inactive.
COc1cc(/C=N/NC(=O)CCn2cnc(-c3ccccc3)c2-c2ccccc2)ccc1O was read as HT1080NT lethal 16µM*, SW480 rerep 1%, HT1080 IDH1KD tx inconclusive, KB-V1 MDR tox inactive, MCF10A rereplic inconclusive and KB-3-1 cytotox inactive.
For CC1(C(=O)NCc2cccs2)Cc2c(-c3ccc(C(N)=O)cc3)ccnc2O1 (configuration not stated) the results were HT1080NT lethal inconclusive, HT1080 IDH1KD tx 15µM*, KB-V1 MDR tox inactive and KB-3-1 cytotox 15µM*.
Cn1c(=O)c2cc(NC(=O)NCc3ccc(F)cc3)ccc2n1C/C=C/c1ccccc1 was read as HT1080NT lethal inconclusive, HT1080 IDH1KD tx inconclusive, KB-V1 MDR tox inactive and KB-3-1 cytotox inconclusive.
`CCCCc1c(-c2cccc(Br)c2)ncn1CCc1ccccc1OC` gave HT1080NT lethal 15µM*, HT1080 IDH1KD tx inconclusive, KB-V1 MDR tox 10µM* and KB-3-1 cytotox inconclusive.
Screening CCN(CC)C(=O)CSC(=Nc1ccccc1F)NC#N returned HT1080NT lethal 4%, SW480 rerep 3%, HT1080 IDH1KD tx 7%, KB-V1 MDR tox inactive, MCF10A rereplic 3% and KB-3-1 cytotox inactive.
Screening O=C(NCCCN1CCOCC1)c1ccc(Sc2cccc(Cl)c2)c([N+](=O)[O-])c1 returned HT1080NT lethal -8%, SW480 rerep -9%, HT1080 IDH1KD tx -5%, KB-V1 MDR tox 21µM*, MCF10A rereplic 20% and KB-3-1 cytotox inconclusive.
CCOC(=O)C1=C(c2ccccc2)NC(=O)NC1c1ccc(O)c(Cl)c1 (configuration not stated) was read as HT1080NT lethal 12µM*, SW480 rerep -1%, HT1080 IDH1KD tx 13µM*, KB-V1 MDR tox inactive, MCF10A rereplic 0% and KB-3-1 cytotox inactive.
For O=C(NCC1CCN(Cc2ccccc2Cl)CC1)Nc1ccccc1F the results were HT1080NT lethal 7%, SW480 rerep 1%, HT1080 IDH1KD tx 3%, KB-V1 MDR tox inactive, MCF10A rereplic 1% and KB-3-1 cytotox inactive.
COCCn1c(SCC(=O)NCC(c2ccccc2)N(C)C)nc2sc3c(c2c1=O)CCC3 (configuration not stated) was read as HT1080NT lethal -8%, SW480 rerep -3%, HT1080 IDH1KD tx -11%, KB-V1 MDR tox inactive, MCF10A rereplic 8% and KB-3-1 cytotox inactive.
COc1ccc(NC(=S)Nc2cc(C)[nH]n2)cc1Cl was read as HT1080NT lethal 21%, SW480 rerep -9%, HT1080 IDH1KD tx 7%, KB-V1 MDR tox inactive, MCF10A rereplic 7% and KB-3-1 cytotox inactive.
